This is one part of a sample in which hits are shown more often than they occur.
Dicer inh = inhibitors of human Dicer processing of pre-microRNA | Q9UPY3 | cat-ELCCA pre-miR-21 Dicer processing, chemiluminescence; active compounds read high | z-score at 25 µM | hit rate 6% among 47,000; in the data active means z-score above about 3, passing the limit was not always enough;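 further: higher signal means more uncleaved substrate so more Dicer inhibition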
Numbers stand for hits; - = inactive.

SMILES	Dicer inh
O=C(Nc1ccccc1F)c1cc2n(n1)C(C(F)(F)F)CC(c1ccco1)N2 (centres undefined)	-
COc1ccc(OC)c(CNc2nc3ccccc3n2CCN2CCCCC2)c1	3.8
CC1CC(C)(C)N(C(=O)CN2C(=O)CCC2=O)c2ccccc21 (centres undefined)	-
CSc1c(C#N)c(-c2cccs2)nn1C(=O)C(C)(C)C	-
Cc1cccc(Oc2cc(C)nc3ccc(C)cc23)c1	-
CN(C)c1ccncc1C(=O)Nc1cc(Cl)cc(Cl)c1	-
CCOC(=O)c1sc(SCc2ccccc2)c(S(=O)(=O)C(C)C)c1-n1cccc1	-
COC(=O)CN1C(=O)Nc2ccc(Br)cc2C1c1ccccc1 (centres undefined)	-
O=C(C1=C(O)C(=O)N(CCCn2ccnc2)C1c1cccnc1)c1cccs1 (centres undefined)	3.1
Cc1ccc(-c2nnc3c4cnn(-c5ccccc5)c4ncn23)cc1	-
CCCS(=O)(=O)N1CCN(C(=O)c2ccco2)CC1	-
CCC(C)OC(=O)C(C)Oc1ccc2c(=O)c(Oc3ccc(C)cc3)coc2c1 (centres undefined)	4.2
COc1ccc(/C=C2/NC(=S)NC2=O)c(Cl)c1OC	-
CC1Cc2cc(/C(O)=C3/C(=O)C(=O)N(CC4CCCO4)C34C(=O)N(C)c3ccccc34)ccc2O1 (centres undefined)	-

Assay outcomes deposited in PubChem by Center for Chemical Genomics, University of Michigan.
